# Rows were chosen to be rich in hits. Some 2.4% of all compounds tested hit in one or more screens of this group.
# Mcl1 Bid PPI – Mcl-1/Bid binding inhibitors, primary screen, biochemical, TR-FRET, 1536-well | Induced myeloid leukemia cell differentiation protein Mcl-1 (Homo sapiens), Q07820 | TR-FRET Mcl-1/Bid-Dy647 peptide binding | inhibition, % at 21.7 µM | 220,000 compounds, 0.97% hits;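 active means compounds that cut the binding signal by more than half at the single screening dose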;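 further: His-tagged Mcl-1 with europium anti-His antibody binding Bid BH3 peptide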
# Target sequence (Q07820 whole entry, looked up): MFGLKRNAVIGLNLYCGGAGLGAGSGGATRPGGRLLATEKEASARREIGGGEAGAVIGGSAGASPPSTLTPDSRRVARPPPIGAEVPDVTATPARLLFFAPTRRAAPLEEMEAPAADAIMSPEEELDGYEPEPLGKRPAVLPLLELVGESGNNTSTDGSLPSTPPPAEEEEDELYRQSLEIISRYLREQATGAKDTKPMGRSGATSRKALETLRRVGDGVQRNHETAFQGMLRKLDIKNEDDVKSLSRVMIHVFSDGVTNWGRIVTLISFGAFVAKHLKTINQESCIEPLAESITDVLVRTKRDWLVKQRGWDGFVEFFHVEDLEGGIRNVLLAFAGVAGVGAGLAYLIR
# MCL1 BIM primary – inhibitors of MCL1 binding to BIM-BH3, primary screen, biochemical, fluorescence polarization. Induced myeloid leukemia cell differentiation protein Mcl-1 (Homo sapiens), Q07820. GST-MCL1 / FITC-Bim-BH3 fluorescence polarization. inhibition, % at 10.9 µM. 320,000 compounds, 0.68% hits. AID 2057, 2009;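 active means inhibition above the mean inhibition of all tested compounds plus 3 SD, set per campaign, cut at about 40% in these data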;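 further: higher means more loss of mP so more displacement of Bim peptide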
# Mcl1 Noxa PPI – Mcl-1/Noxa binding inhibitors, primary screen, biochemical, TR-FRET, 1536-well; 220,000 compounds, 1.5% hits; Induced myeloid leukemia cell differentiation protein Mcl-1 (Homo sapiens), Q07820; inhibition, % at 21.7 µM; TR-FRET Mcl-1/Noxa peptide binding, 2 h; AID 1022, 2008;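 active means compounds that cut the protein-peptide binding signal by more than 50% relative to plate controls in a single-dose test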;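 further: His-tagged Mcl-1 with rhodamine Noxa BH3 peptide and terbium anti-His antibody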
# zVAD death inh – inhibitors of zVAD-triggered necroptosis, primary screen, L929 cells. L929 zVAD necroptosis rescue, ATP luminescence, 24 h; with zVAD 60 µM. viability rescue, % at 10 µM. 220,000 compounds, 0.38% hits. AID 1377, 2008;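 active means activation, scaled between plate controls, above about 75%, limit read from the data; inactive means activation under that limit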
# Mcl-1 Bim block – inhibitors of Bim peptide binding to Mcl-1, primary screen, biochemical, bead-based flow cytometry, multiplex | inhibition, % at 10 µM | Bim peptide-Mcl-1 binding | Induced myeloid leukemia cell differentiation protein Mcl-1 (Homo sapiens), Q07820 | 190,000 compounds, 0.1% hits; in the data active means inhibition above about 40%
# TNF death inh – inhibitors of TNF-alpha triggered necroptosis, primary screen, cell-based, Jurkat FADD-/-, single concentration | Jurkat FADD-/- TNF necroptosis rescue, ATP luminescence, 24 h; 0 = TNF only, 100 = no-TNF cells | activation (protection from cell death), % at 10 µM | 220,000 compounds, 0.068% hits | AID 463075, 2010;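 active means activation, meaning protection from cell death, of at least 50% relative to plate controls; inactive means activation below 50%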;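 further: necroptosis triggered by 40 ng/mL TNF-alpha added together with compound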
# A number is an active result; n = inactive; x = no result given; + = active, no number.
SMILES,Mcl1 Bid PPI,MCL1 BIM primary,Mcl1 Noxa PPI,zVAD death inh,Mcl-1 Bim block,TNF death inh
CC(=O)c1sc(N/N=C\c2cccc(Br)c2)nc1C,n,n,50.6,n,n,n
O=C(Nc1ccccc1)NC1CCS(=O)(=O)C1 (stereo not drawn),98,n,n,n,n,n
NC1=NC(=Nc2cccc(S(N)(=O)=O)c2)c2ccccc21,n,n,n,n,x,n
O=C1c2ccsc2SCCN1Cc1ccccc1,n,n,n,n,n,70.4
CCCCN(C(=O)CSc1nnc(-c2ccccc2OC)n1C)c1c(N)n(Cc2ccccc2)c(=O)[nH]c1=O,n,n,n,n,n,n
CC1=Nc2cccc3cccc(c23)N1C,n,n,61,n,n,n
CCCCCN(C(=O)CCC(=O)OCC(=O)N1CCCCC1C)c1c(N)n(CCCC)c(=O)[nH]c1=O (stereo not drawn),x,n,x,x,x,x
COc1ccc(/C=C2\SC(=N)N(c3nccs3)C2=O)cc1OC,n,n,n,n,n,n
CCOc1ccccc1NC1=C(Cl)C(=O)N(c2ccc(OC)cc2)C1=O,n,n,n,n,n,n
CSc1nnc(-c2ccccc2)c(-c2ccccc2)n1,n,n,n,n,x,n
CC(NC(=O)c1cc(Br)ccc1Cl)c1ccccc1 (stereo not drawn),n,n,n,n,x,79.7
O=C(c1cc(-c2ccco2)on1)N1CCc2ccccc2C1,n,n,69,n,n,n
COc1cc(NC(=O)c2cc3c(C)nc4ccccc4c3o2)cc(OC)c1OC,n,n,56,n,n,n
NNc1nc2c(-c3ccc(F)cc3)nnn2c2ccccc12,n,n,69,n,n,n
CCC(C)NC(=O)C1CC(=O)N(CCc2ccc(F)cc2)C1 (stereo not drawn),x,n,x,x,x,x
O=C(CN1C(=O)NC2(CCCCC2)C1=O)NCCCSc1ccccc1,x,n,x,x,x,x
CCCSc1nc2sc3c(c2c(=O)[nH]1)CCN(Cc1ccccc1)C3,n,n,n,n,n,n
CCOC(=O)c1ccc(-c2nnc(-c3ccc(Cl)cc3Cl)o2)cc1,n,n,n,n,n,n
COc1cc(-c2ccc(Nc3ccccc3C(=O)O)c(OC)c2)ccc1Nc1ccccc1C(=O)O,97.5,x,105.3,n,x,n
CCCCN(Cc1nc2ccccc2c(=O)[nH]1)C(=O)CN1C(=O)NC2(CCCCC2)C1=O,x,n,x,x,x,x
CCNc1ccc(Br)cc(C(=O)/C=C/c2ccc(Cl)cc2)c1=O,n,n,82,x,n,n
O=C(O)C1CC(c2ccc(F)cc2)=NO1 (stereo not drawn),n,n,63,n,n,n
Cc1ccc(-n2nc3c(=S)[nH]nc(C)c3c2C)cc1,n,n,n,n,n,n
COc1ccc2[nH]c3nc(SCC(=O)NNC(=O)c4ccc(OC)c(OC)c4)nnc3c2c1,n,n,n,n,n,n
Cn1c2ccccc2c2cc(C(=O)NNC(=O)CCl)sc21,n,n,60,n,n,n
SMILES,Mcl1 Bid PPI,MCL1 BIM primary,Mcl1 Noxa PPI,zVAD death inh,Mcl-1 Bim block,TNF death inh
COc1cc2c(cc1OC)-c1cc3ccc4c(c3c[n+]1CC2)OCO4,n,+,n,n,n,n
CCOC(=O)c1c(C)oc2c1c(CN1CCN(C(=O)OCC)CC1)c(O)c1ccccc12,61.6,n,97.6,n,n,n
C=CCNCCCOc1ccc(Cl)cc1Br,77,n,n,n,n,n
COCCn1c(SCC(=O)Nc2ccccc2C)nc2c(oc3ccccc32)c1=O,54,n,n,n,n,n
CC(=O)N1c2ccc(S(=O)(=O)NCCC(=O)Nc3ccc(F)cc3C)cc2CC1C (stereo not drawn),x,n,x,x,x,x
O=C(O)CS(=O)(=O)CC(=O)O,58.1,n,n,n,n,n
COc1ccc2c(c1OC)C(=O)N1C(C(=O)O)Cc3c([nH]c4ccccc34)C21 (stereo not drawn),n,47.4,n,n,n,n
Cc1csc(=O)n1CCC(=O)OCC(=O)Nc1ccc(Cl)cn1,x,n,x,x,x,x
COc1cc(/C=N/NC(=S)Nc2cccc(C(=O)O)c2)ccc1O,n,n,n,n,n,n
CC[N+]1(CC)CC2=Cc3c(ccc4ccccc34)C(C)C2C1 (stereo not drawn),n,n,n,n,x,n
NC1=NC(=O)/C(=C/c2cn(CCC(=O)O)nc2-c2ccc(F)cc2)S1,n,n,54.6,n,n,n
O=c1cc(C(O)C[N+](=O)[O-])occ1OCc1ccccc1 (stereo not drawn),x,n,x,x,x,x
CCOC(=O)c1nc(C)sc1-c1ccnn1S(=O)(=O)c1ccc(C)cc1,69.4,n,n,n,x,n
COc1ccccc1C(=O)N/N=C/c1ccc2c(c1)OCO2,x,n,x,x,x,x
CC(C)(C)OC(=O)CC12CCCCC1NC(=O)O2 (stereo not drawn),x,n,x,x,x,x
O=C(Cn1c(=O)cnc2ccccc21)Nc1cccc(S(=O)(=O)N2CCCCC2)c1,x,n,x,x,x,x
COc1cccc(NC(=O)CCC2CCN(C(=O)C3CC=CCC3)CC2)c1 (stereo not drawn),x,n,x,x,x,x
O=C(NCCc1ccccn1)c1nc(Cn2cc(Br)cn2)no1,x,n,x,x,x,x
C#CCOc1ccc2c3c(c(=O)oc2c1)CCCC3,x,n,x,x,x,x
C=CCc1ccc(OCCOCCOc2cccc3ccc(C)nc23)c(OC)c1,80.3,n,n,n,n,n
COc1ccccc1C(=O)NC(CCSC)C(=O)NCCCSc1ccccc1 (stereo not drawn),x,n,x,x,x,x
CN1/C(=C\P(=O)(N(C)C)N(C)C)C(C)(C)c2ccccc21,n,46.8,n,n,n,n
CC(C(=O)NC1CCCCC1)N(Cc1ccccc1)C(=O)c1snc(C(N)=O)c1N (stereo not drawn),x,n,x,x,x,x
COc1ccc(C(=O)Nc2ccc(-c3ccc(C)o3)cc2)cc1S(=O)(=O)N1CCOCC1,n,n,n,84,n,n
COc1cccc(N(CC(=O)N2CCN(C)CC2)S(=O)(=O)c2ccccc2)c1,60,n,n,n,n,n
SMILES,Mcl1 Bid PPI,MCL1 BIM primary,Mcl1 Noxa PPI,zVAD death inh,Mcl-1 Bim block,TNF death inh
CC(C)C[C@H](NC(=O)N1CCCCCC1)C(=O)O,n,n,n,n,x,n
CCc1nc(SCC(=O)Nc2ccc(Br)cn2)n[nH]1,x,n,x,x,x,x
CCCC(C)NC(=O)c1c2c(nc3ccccc13)CCC2 (stereo not drawn),n,n,n,n,n,n
O=C(N/N=C/c1ccncc1)c1cccc(NC(=O)c2ccccc2Cl)c1,n,n,n,n,42,n
Nc1c2c(nc3ccc(Br)cc13)N(C1CCCCC1)CC2,n,n,68,n,n,n
CC1CC(C)CN(C(=O)c2cccc(N3C(=O)c4ccccc4C3=O)c2)C1 (stereo not drawn),x,n,x,x,x,x

# Compound activity as filed in PubChem.
